Assay results from PubChem BioAssay (Tox21).
Records with an inconclusive call do not appear. Calls of active or inactive are those of the source. Unless noted, the call rests on the fitted dose curve; in most records, active means well fitted curve in the direction sought with a large enough effect in the repeat runs; inconclusive means weak or mixed curves; inactive means no such curve, though single readings can be large; an effect the other way counts as inactive or inconclusive.

What was measured:
[1] = qHTS assay to identify small molecule antagonists of the glucocorticoid receptor (GR) signaling pathway - cell viability counter screen (AID 720693); further: nearly all actives have a fitted effect of over 55% in size
[2] = qHTS assay for identifying genotoxic compounds that show differential cytotoxicity against isogenic chicken DT40 cell lines with known DNA damage response pathways - wild type cell line (AID 743012); further: nearly all actives have a fitted effect of over 60% in size
How it was run: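 300 wt DT40 cells/well; cpd (DMSO) pintool-transferred after ~0.5 h at 37 C/5% CO2; 40 h incubation; CellTiter-Glo added, 30 min RT; luminescence read.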

[3] = qHTS assay for identifying genotoxic compounds that show differential cytotoxicity against isogenic chicken DT40 cell lines with known DNA damage response pathways - Rev3 mutant cell line (AID 743014); further: nearly all actives have a fitted effect of over 55% in size
[4] = qHTS assay for identifying genotoxic compounds that show differential cytotoxicity against isogenic chicken DT40 cell lines with known DNA damage response pathways - Rad54/Ku70 mutant cell line (AID 743015); further: nearly all actives have a fitted effect of over 60% in size
[5] = qHTS assay to identify small molecule antagonists of the androgen receptor (AR) signaling pathway - cell viability counter screen (AID 743033; further: nearly all actives have a fitted effect of over 45% in size)
[6] = molecular target: Androgen receptor (Homo sapiens) (UniProt P10275); assay: qHTS assay to identify small molecule antagonists of the androgen receptor (AR) signaling pathway (AID 743035; active means well fitted inhibition curve with a large enough effect in the signal ratio in the repeat runs, not every such curve was filed as active; the % refers to the signal ratio)
How it was run: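 In this cell-based reporter screen, compounds were tested in concentration series against R1881-activated HEK293 cells expressing beta-lactamase under UAS control; after 16 h at 37C, FRET substrate was added and fluorescence read 2 h later.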

[7] = molecular target: Androgen receptor (Homo sapiens) (UniProt P10275); assay: qHTS assay to identify small molecule agonists of the androgen receptor (AR) signaling pathway (AID 743036; active means well fitted activation curve with a large enough effect in the signal ratio in the repeat runs, with a control signal flat, not every such curve was filed as active; the % refers to the signal ratio)
How it was run: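 Screening used 2,000 AR-bla HEK293 cells per well, treated 16 h at 37C with test compounds in DMSO alongside positive and DMSO-only controls; beta-lactamase activity was then read by LiveBLAzer B/G FRET fluorescence after 2 h at room temperature.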

[8] = molecular target: Androgen receptor (Homo sapiens) (UniProt P10275); assay: qHTS assay to identify small molecule agonists of the androgen receptor (AR) signaling pathway using the MDA cell line (AID 743040; further: nearly all actives have a fitted effect of over 20% in size)
How it was run: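 Luciferase read-out, ONE-Glo, 30 min RT. Cells: MDA-kb2 AR-luc, MMTV promoter with AR and GR response elements. Compound exposure 16 h, 37C, 0% CO2, after 5 h pre-incubation. qHTS agonist mode.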

[9] = qHTS assay to identify small molecule antagonists of the androgen receptor (AR) signaling pathway using the MDA cell line - cell viability counter screen (AID 743041; further: nearly all actives have a fitted effect of over 45% in size)
How it was run: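 Cytotoxicity counter screen: MDA-kb2 AR-luc cells, compound + R1881, 16 h, 37C, 0% CO2; CellTiter-Fluor added at 15.5 h, fluorescence read after 30 min.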

[10] = molecular target: Androgen receptor (Homo sapiens) (UniProt P10275); assay: qHTS assay to identify small molecule antagonists of the androgen receptor (AR) signaling pathway using the MDA cell line (AID 743042; further: nearly all actives have a fitted effect of over 55% in size)
How it was run: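 MDA-kb2 breast carcinoma cells carrying MMTV-luciferase (AR/GR responsive) were co-treated with compounds and the agonist R1881 for 16 h at 37C. Inhibition read as ONE-Glo luminescence; CellTiter-Fluor fluorescence measured in parallel for cytotoxicity.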

[11] = qHTS assay to identify small molecule antagonists of the thyroid receptor (TR) signaling pathway - cell viability counter screen (AID 743064); further: nearly all actives have a fitted effect of over 50% in size
How it was run: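 Viability of T3-stimulated (1 nM final) GH3.TRE-Luc cells is measured by CellTiter-Fluor fluorescence after 23.5 h compound exposure at 37 °C plus 30 min reagent incubation.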

[12] = qHTS assay to identify small molecule antagonists of the thyroid receptor (TR) signaling pathway (AID 743065); further: series mostly up to about 70 µM; nearly all actives have a fitted effect of over 55% in size
How it was run: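 GH3.TRE-Luc rat pituitary cells (two TREs driving luciferase) were dosed with compound, then stimulated with 1 nM T3 (final) for 23.5 h at 37 C. ONE-Glo luminescence was the read-out, with CellTiter-Fluor fluorescence as the cytotoxicity counter-screen.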

[13] = system: thyroid hormone receptor (rat, GH3 cells); assay: qHTS assay to identify small molecule agonists of the thyroid receptor (TR) signaling pathway (AID 743066; calls by dose curve)
[14] = molecular target: Estrogen receptor (Homo sapiens) (UniProt P03372); assay: qHTS assay to identify small molecule antagonists of the estrogen receptor alpha (ER-alpha) signaling pathway (AID 743069; active means well fitted curve in the direction sought with a large enough effect in the signal ratio in the repeat runs, not every such curve was filed as active; the % refers to the signal ratio)
How it was run: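 Beta-lactamase FRET fluorescence is read after 2 hr at room temperature with LiveBLAzer B/G substrate. Before that, ER-alpha-bla HEK293 cells sit 4 hr after plating, then receive compound plus 17beta-estradiol and incubate 18 hr at 37C.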

[15] = qHTS assay to identify small molecule antagonists of the estrogen receptor alpha (ER-alpha) signaling pathway - cell viability counter screen (AID 743074; calls by dose curve;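 further: HEK293 cells carrying ER-alpha-UAS-bla reporter stimulated with 17beta-estradiol; nearly all actives have a fitted effect of over 45% in size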)
[16] = molecular target: Estrogen receptor (Homo sapiens) (UniProt P03372); assay: qHTS assay to identify small molecule agonists of the estrogen receptor alpha (ER-alpha) signaling pathway (AID 743075; calls by dose curve;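 further: HEK293 GripTite cells with ER-alpha and UAS-driven beta-lactamase reporter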)
[17] = molecular target: Estrogen receptor (Homo sapiens) (UniProt P03372); assay: qHTS assay to identify small molecule agonists of the estrogen receptor alpha (ER-alpha) signaling pathway using the BG1 cell line (AID 743079); further: nearly all actives have a fitted effect of over 20% in size
[18] = qHTS assay to identify small molecule antagonists of the estrogen receptor alpha (ER-alpha) signaling pathway using the BG1 cell line (AID 743080; calls by dose curve; further: series mostly up to about 70 µM; nearly all actives have a fitted effect of over 25% in size)
How it was run: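 Antagonist mode: compounds in DMSO were pinned onto BG1-Luc-4E2 cells alongside 17beta-estradiol agonist, incubated 21.5 h, and ERE-driven luciferase measured with ONE-Glo. Cytotoxicity was multiplexed using CellTiter-Fluor fluorescence.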

[19] = qHTS assay to identify small molecule antagonists of the estrogen receptor alpha (ER-alpha) signaling pathway using the BG1 cell line - cell viability counter screen (AID 743081);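 further: compound given together with 17beta-estradiol as the ER stimulus; series mostly up to about 70 µM; nearly all actives have a fitted effect of over 45% in size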
Aromatase (Homo sapiens) = Aromatase (Homo sapiens) (UniProt P11511); assay: qHTS assay to identify aromatase inhibitors (AID 743083)

Measured: Potency

Chain of Estrogen receptor (Homo sapiens) (P03372 whole entry, looked up): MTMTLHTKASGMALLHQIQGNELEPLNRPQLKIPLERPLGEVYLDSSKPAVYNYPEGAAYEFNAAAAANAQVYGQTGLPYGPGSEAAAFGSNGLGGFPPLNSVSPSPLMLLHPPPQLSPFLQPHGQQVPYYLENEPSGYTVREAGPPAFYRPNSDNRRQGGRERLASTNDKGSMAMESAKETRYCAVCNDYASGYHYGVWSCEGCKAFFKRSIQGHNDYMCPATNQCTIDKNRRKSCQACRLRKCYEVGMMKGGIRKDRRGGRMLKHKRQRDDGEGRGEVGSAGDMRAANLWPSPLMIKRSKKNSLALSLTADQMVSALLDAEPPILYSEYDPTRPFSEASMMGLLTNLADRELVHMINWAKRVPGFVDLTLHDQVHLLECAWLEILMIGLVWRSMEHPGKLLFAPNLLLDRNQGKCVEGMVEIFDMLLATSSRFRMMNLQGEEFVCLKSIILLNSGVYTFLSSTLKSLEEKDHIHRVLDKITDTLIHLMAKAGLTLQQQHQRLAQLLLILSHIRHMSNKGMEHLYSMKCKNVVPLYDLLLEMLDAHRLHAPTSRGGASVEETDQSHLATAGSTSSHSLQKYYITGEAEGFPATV
Chain of Androgen receptor (Homo sapiens) (P10275 whole entry, looked up): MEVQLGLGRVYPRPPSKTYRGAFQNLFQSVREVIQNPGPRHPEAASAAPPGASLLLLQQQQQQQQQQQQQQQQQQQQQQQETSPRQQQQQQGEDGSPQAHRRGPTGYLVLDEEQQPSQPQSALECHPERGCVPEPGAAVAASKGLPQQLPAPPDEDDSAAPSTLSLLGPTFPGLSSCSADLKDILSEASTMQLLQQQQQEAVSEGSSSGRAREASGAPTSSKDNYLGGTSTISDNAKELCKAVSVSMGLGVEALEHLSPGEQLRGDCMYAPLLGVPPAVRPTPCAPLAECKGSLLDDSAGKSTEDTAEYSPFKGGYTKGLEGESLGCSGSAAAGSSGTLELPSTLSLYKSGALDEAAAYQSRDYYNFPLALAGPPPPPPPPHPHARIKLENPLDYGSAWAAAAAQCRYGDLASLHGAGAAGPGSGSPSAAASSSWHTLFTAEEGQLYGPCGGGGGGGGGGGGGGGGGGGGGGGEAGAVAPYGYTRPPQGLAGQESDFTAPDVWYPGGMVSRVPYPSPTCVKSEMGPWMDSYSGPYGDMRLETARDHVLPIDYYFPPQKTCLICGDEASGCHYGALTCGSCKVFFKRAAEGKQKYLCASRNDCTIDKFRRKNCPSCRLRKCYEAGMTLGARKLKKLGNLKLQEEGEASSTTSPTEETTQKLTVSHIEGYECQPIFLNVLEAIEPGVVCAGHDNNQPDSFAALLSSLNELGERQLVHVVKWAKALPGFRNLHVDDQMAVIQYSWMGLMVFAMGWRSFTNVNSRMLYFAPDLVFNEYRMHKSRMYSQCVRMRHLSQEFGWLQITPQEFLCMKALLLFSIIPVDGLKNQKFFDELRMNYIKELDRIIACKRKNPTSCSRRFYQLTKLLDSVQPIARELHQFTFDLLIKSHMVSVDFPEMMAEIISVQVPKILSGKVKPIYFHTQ
Chain of Aromatase (Homo sapiens) (P11511 whole entry, looked up): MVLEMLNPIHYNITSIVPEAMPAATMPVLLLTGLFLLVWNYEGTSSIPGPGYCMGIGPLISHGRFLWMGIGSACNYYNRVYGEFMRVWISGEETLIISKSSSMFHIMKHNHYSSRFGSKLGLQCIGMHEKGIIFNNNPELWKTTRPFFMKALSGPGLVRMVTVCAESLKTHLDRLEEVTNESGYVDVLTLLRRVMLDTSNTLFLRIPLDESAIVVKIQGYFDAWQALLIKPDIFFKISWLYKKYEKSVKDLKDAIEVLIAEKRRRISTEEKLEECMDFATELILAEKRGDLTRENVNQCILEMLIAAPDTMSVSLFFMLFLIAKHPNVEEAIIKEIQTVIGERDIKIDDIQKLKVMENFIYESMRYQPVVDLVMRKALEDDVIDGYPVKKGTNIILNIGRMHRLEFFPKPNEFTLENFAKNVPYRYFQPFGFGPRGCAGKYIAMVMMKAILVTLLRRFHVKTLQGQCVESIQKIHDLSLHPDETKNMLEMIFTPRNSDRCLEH

C1COCCO1
inactive: all assays above

Oc1cc(O)c2c(c1)O[C@H](c1ccc(O)c(O)c1)[C@H](O)C2
not listed: [6] | [7] | [8] | [10]
inactive: all other assays above

C1CCCCCCCCCCC1
not listed: [6]
inactive: all other assays above

C=CCOCC(O)CS(=O)(=O)O (configuration not stated)
not listed: [6] | [7] | [8] | [10]
inactive: all other assays above

CCCC(C)C(=O)O (configuration not stated)
not listed: [6] | [7] | [8] | [10]
inactive: all other assays above

O=C(O)c1cccc(C(=O)O)n1
not listed: [6] | [7] | [8] | [10]
inactive: all other assays above

O=C(O)c1ccccc1S
not listed: [6] | [7] | [8] | [10] | [15] | [19]
inactive: all other assays above

C=CCn1c(=O)n([C@@H]2O[C@H](CO)[C@@H](O)[C@H]2O)c2nc(N)[nH]c(=O)c21
inactive: all assays above
